In PubChem BioAssay (EPA / NIEHS):
Some compounds were tested as several samples or in several runs, with calls that do not always agree. The source made the active and inactive calls. The calls were made as follows: active = hit-call score of the fitted dose curve at least 0.9, where 1 is the maximum; inactive = score below 0.9.

Experiments:
Conditions in all cases: mRNA level, 48 h; actives raise or lower the signal
[1] = read-out: Cytochrome P450 7A1 (Homo sapiens) (UniProt P22680); experiment: LTEA_HepaRG_CYP7A1: Life Technologies and Expression Analysis (LTEA) Assay for Cytochrome P450 7A1 (CYP7A1) using HepaRG (AID 2283496)
How it was run: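 Gene expression endpoint in human HepaRG liver cells treated for 48 h with test chemicals (up to 100 uM, 0.5% DMSO). Values come from bidirectional concentration-response fitting versus DMSO.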

[2] = read-out: Glutathione S-Transferase (GSTA2), GSTA2 (gene 2939); experiment: LTEA_HepaRG_GSTA2: Life Technologies and Expression Analysis (LTEA) Assay for Glutathione S-Transferase (GSTA2) using HepaRG (AID 2283497)
How it was run: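 Human HepaRG cells, plated 48 h, then exposed in serum-free induction medium for 48 h to eight half-log concentrations up to 100 uM in 0.5% DMSO, duplicate. GSTA2 mRNA by qRT-PCR, normalized to ACTB/GAPDH/POLR2A; bidirectional fit versus DMSO.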

[3] = read-out: Glutamate-cysteine ligase catalytic (GCLC), GCLC (gene 2729); experiment: LTEA_HepaRG_GCLC: Life Technologies and Expression Analysis (LTEA) Assay for Glutamate-cysteine ligase catalytic (GCLC) using HepaRG (AID 2283498)
How it was run: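 Differentiated human HepaRG cells, plated 48 h then switched to serum-free induction medium, were exposed in duplicate for 48 h to 8 half-log concentrations topping at 100 uM in 0.5% DMSO. GCLC mRNA was quantified by qRT-PCR against ACTB, GAPDH and POLR2A.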

[4] = read-out: Glutamate-cysteine ligase regulatory (GCLM), GCLM (gene 2730); experiment: LTEA_HepaRG_GCLM: Life Technologies and Expression Analysis (LTEA) Assay for Glutamate-cysteine ligase regulatory (GCLM) using HepaRG (AID 2283500)
How it was run: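 Differentiated human HepaRG cells exposed 48 h in serum-free induction medium to 8-point half-log concentrations (top 100 uM, 0.5% DMSO), in duplicate. GCLM mRNA quantified by qRT-PCR, normalized to ACTB, GAPDH, POLR2A; bidirectional fitting versus DMSO.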

[5] = read-out: Glutathione S-transferase M3 (GSTM3), GSTM3 (gene 2947); experiment: LTEA_HepaRG_GSTM3: Life Technologies and Expression Analysis (LTEA) Assay for Glutathione S-transferase M3 (GSTM3) using HepaRG (AID 2283501)
How it was run: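 Differentiated HepaRG cells in serum-free induction medium were exposed in duplicate for 48 h to 8 half-log concentrations up to 100 uM in 0.5% DMSO. GSTM3 mRNA was measured by TaqMan qRT-PCR, normalized to ACTB/GAPDH/POLR2A, and fitted bidirectionally versus DMSO.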

[6] = read-out: Heat shock 70 kDa protein 1 (HSPA1A), gene 3303; experiment: LTEA_HepaRG_HSPA1A: Life Technologies and Expression Analysis (LTEA) Assay for Heat shock 70 kDa protein 1 (HSPA1A) using HepaRG (AID 2283502)
How it was run: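 Differentiated human HepaRG cells in serum-free induction medium were exposed in duplicate for 48 h to eight concentrations (top 100 uM, half-log steps, 0.5% DMSO). HSPA1A mRNA was quantified by qRT-PCR, normalized to ACTB, GAPDH and POLR2A, and fitted bidirectionally against DMSO.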

[7] = read-out: Hypoxia-inducible factor 1-alpha (Homo sapiens) (UniProt Q16665); experiment: LTEA_HepaRG_HIF1A: Life Technologies and Expression Analysis (LTEA) Assay for Hypoxia-inducible factor 1 (HIF1A) Trancription factor using HepaRG (AID 2283503)
How it was run: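 HepaRG, 48 h exposure, 8-pt half-log series from 100 uM, 0.5% DMSO vehicle, duplicates. Readout: HIF1A transcript by qRT-PCR (Fluidigm array), housekeeping-normalised. Bidirectional curve fit vs DMSO baseline.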

[8] = read-out: 3-Hydroxy-3-Methylglutaryl-CoA Synthase 2 (HMGCS2), HMGCS2 (gene 3158); experiment: LTEA_HepaRG_HMGCS2: Life Technologies and Expression Analysis (LTEA) Assay for 3-Hydroxy-3-Methylglutaryl-CoA Synthase 2 (HMGCS2) using HepaRG (AID 2283504)
How it was run: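 Differentiated human HepaRG cells were exposed in duplicate for 48 h in serum-free induction medium to eight concentrations (top 100 uM, half-log steps, 0.5% DMSO). HMGCS2 mRNA was quantified by TaqMan qRT-PCR, normalised to ACTB, GAPDH and POLR2A, then fitted bidirectionally against DMSO.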

HGF (gene 3082) = experiment: LTEA_HepaRG_HGF: Life Technologies and Expression Analysis (LTEA) Assay for Hepatocyte Growth Facto (HGF) using HepaRG (AID 2283505)
How it was run: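 Differentiated human HepaRG cells in serum-free induction medium were exposed in duplicate for 48 h to eight concentrations (top 100 uM, half-log steps, 0.5% DMSO). HGF mRNA was quantified by qRT-PCR, normalized to ACTB, GAPDH and POLR2A.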

[9] = read-out: Insulin Like Growth Factor 1 (IGF1), IGF1 (gene 3479); experiment: LTEA_HepaRG_IGF1: Life Technologies and Expression Analysis (LTEA) Assay for Insulin Like Growth Factor 1 (IGF1) using HepaRG (AID 2283506)
How it was run: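 Differentiated human HepaRG cells were dosed for 48 h in serum-free induction medium with 0.5% DMSO, eight half-log concentrations up to 100 uM, in duplicate. IGF1 mRNA was quantified by qRT-PCR normalized to ACTB, GAPDH, POLR2A; bidirectional fitting versus DMSO.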

[10] = read-out: Intercellular Adhesion Molecule 1 (ICAM1), ICAM1 (gene 3383); experiment: LTEA_HepaRG_ICAM1: Life Technologies and Expression Analysis (LTEA) Assay for Intercellular Adhesion Molecule 1 (ICAM1) using HepaRG (AID 2283507)
How it was run: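 Differentiated HepaRG cells in serum-free induction medium were exposed in duplicate for 48 h to eight half-log concentrations up to 100 uM in 0.5% DMSO. Transcript levels were measured by qRT-PCR normalized to ACTB, GAPDH and POLR2A; bidirectional fits relative to DMSO.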

[11] = read-out: Insulin-like growth factor-binding protein 1 (IGFBP1), IGFBP1 (gene 3484); experiment: LTEA_HepaRG_IGFBP1: Life Technologies and Expression Analysis (LTEA) Assay for Insulin-like growth factor-binding protein 1 (IGFBP1) using HepaRG (AID 2283508)
How it was run: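 Differentiated human HepaRG cells in serum-free induction medium were exposed in duplicate for 48 h to eight concentrations, top 100 uM with half-log dilutions, in 0.5% DMSO. Transcript levels came from qRT-PCR normalised to ACTB, GAPDH and POLR2A, fitted bidirectionally against DMSO.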

[12] = read-out: Interleukin 6 (IL6), IL6 (gene 3569); experiment: LTEA_HepaRG_IL6: Life Technologies and Expression Analysis (LTEA) Assay for Interleukin 6 (IL6) using HepaRG (AID 2283509)
How it was run: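 Differentiated human HepaRG cells, plated 48 h then switched to serum-free induction medium, were exposed in duplicate for 48 h to eight half-log concentrations up to 100 uM in 0.5% DMSO. IL6 mRNA measured by qRT-PCR, normalized to ACTB/GAPDH/POLR2A.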

[13] = read-out: Interleukin 6 Receptor (IL6R), IL6R (gene 3570); experiment: LTEA_HepaRG_IL6R: Life Technologies and Expression Analysis (LTEA) Assay for Interleukin 6 Receptor (IL6R) using HepaRG (AID 2283510)
How it was run: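 Differentiated human HepaRG cells, plated 48 h then switched to serum-free induction medium, were dosed in duplicate for 48 h at eight half-log concentrations up to 100 uM in 0.5% DMSO. IL6R mRNA quantified by qRT-PCR, normalized to ACTB/GAPDH/POLR2A; bidirectional fit versus DMSO.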

[14] = read-out: Potassium channel subfamily K member 1 (KCNK1), KCNK1 (gene 3775); experiment: LTEA_HepaRG_KCNK1: Life Technologies and Expression Analysis (LTEA) Assay for Potassium channel subfamily K member 1 (KCNK1) using HepaRG (AID 2283511)
How it was run: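 Differentiated human HepaRG cells in serum-free induction medium were exposed in duplicate for 48 h to 8 half-log concentrations up to 100 uM in 0.5% DMSO. KCNK1 mRNA was measured by TaqMan qRT-PCR, normalized to ACTB, GAPDH and POLR2A, and fitted bidirectionally versus DMSO.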

[15] = read-out: Keratin 19 (KRT19), KRT19 (gene 3880); experiment: LTEA_HepaRG_KRT19: Life Technologies and Expression Analysis (LTEA) Assay for Keratin 19 (KRT19) using HepaRG (AID 2283512)
How it was run: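 Differentiated human HepaRG cells, plated 48 h, were exposed in duplicate for 48 h in serum-free induction medium to eight half-log concentrations up to 100 uM in 0.5% DMSO. KRT19 mRNA was quantified by qRT-PCR, normalized to ACTB, GAPDH and POLR2A, and fitted bidirectionally versus DMSO.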

[16] = read-out: JUN Transcription Factor, JUN (gene 3725); experiment: LTEA_HepaRG_JUN: Life Technologies and Expression Analysis (LTEA) Assay for JUN Transcription Factor using HepaRG (AID 2283513)
How it was run: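 Differentiated HepaRG cells were exposed to chemicals for 48 h in serum-free induction medium, 8 concentrations from 100 uM in half-log steps, 0.5% DMSO vehicle, in duplicate. JUN mRNA was quantified by TaqMan qRT-PCR, normalized to ACTB, GAPDH, POLR2A.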

[17] = read-out: Lipase C (LIPC), LIPC (gene 3990); experiment: LTEA_HepaRG_LIPC: Life Technologies and Expression Analysis (LTEA) Assay for Lipase C (LIPC) using HepaRG (AID 2283514)
How it was run: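 Differentiated human HepaRG cells in serum-free induction medium were exposed in duplicate for 48 h to eight concentrations (top 100 uM, half-log steps, 0.5% DMSO). LIPC mRNA was quantified by TaqMan qRT-PCR, normalized to ACTB, GAPDH and POLR2A, with bidirectional fitting versus DMSO.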

[18] = read-out: Lipoprotein lipase (LPL), LPL (gene 4023); experiment: LTEA_HepaRG_LPL: Life Technologies and Expression Analysis (LTEA) Assay for Lipoprotein lipase (LPL) using HepaRG (AID 2283515)
How it was run: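 Differentiated human HepaRG cells in serum-free induction medium were exposed in duplicate for 48 h to eight half-log concentrations (top 100 uM) in 0.5% DMSO. LPL mRNA was quantified by TaqMan qRT-PCR, normalized to ACTB, GAPDH and POLR2A.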

[19] = read-out: growth arrest and DNA damage 45 (GADD45G), GADD45G (gene 10912); experiment: LTEA_HepaRG_GADD45G: Life Technologies and Expression Analysis (LTEA) Assay for growth arrest and DNA damage 45 (GADD45G) using HepaRG (AID 2283499)
How it was run: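 Differentiated human HepaRG cells in serum-free induction medium were exposed for 48 h to 8 half-log concentrations up to 100 uM in 0.5% DMSO, in duplicate. GADD45G mRNA was measured by TaqMan qRT-PCR, normalised to ACTB, GAPDH and POLR2A, and fitted bidirectionally against DMSO.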

Measured: AC50

Sequence of Hypoxia-inducible factor 1-alpha (Homo sapiens) (Q16665 whole entry, looked up): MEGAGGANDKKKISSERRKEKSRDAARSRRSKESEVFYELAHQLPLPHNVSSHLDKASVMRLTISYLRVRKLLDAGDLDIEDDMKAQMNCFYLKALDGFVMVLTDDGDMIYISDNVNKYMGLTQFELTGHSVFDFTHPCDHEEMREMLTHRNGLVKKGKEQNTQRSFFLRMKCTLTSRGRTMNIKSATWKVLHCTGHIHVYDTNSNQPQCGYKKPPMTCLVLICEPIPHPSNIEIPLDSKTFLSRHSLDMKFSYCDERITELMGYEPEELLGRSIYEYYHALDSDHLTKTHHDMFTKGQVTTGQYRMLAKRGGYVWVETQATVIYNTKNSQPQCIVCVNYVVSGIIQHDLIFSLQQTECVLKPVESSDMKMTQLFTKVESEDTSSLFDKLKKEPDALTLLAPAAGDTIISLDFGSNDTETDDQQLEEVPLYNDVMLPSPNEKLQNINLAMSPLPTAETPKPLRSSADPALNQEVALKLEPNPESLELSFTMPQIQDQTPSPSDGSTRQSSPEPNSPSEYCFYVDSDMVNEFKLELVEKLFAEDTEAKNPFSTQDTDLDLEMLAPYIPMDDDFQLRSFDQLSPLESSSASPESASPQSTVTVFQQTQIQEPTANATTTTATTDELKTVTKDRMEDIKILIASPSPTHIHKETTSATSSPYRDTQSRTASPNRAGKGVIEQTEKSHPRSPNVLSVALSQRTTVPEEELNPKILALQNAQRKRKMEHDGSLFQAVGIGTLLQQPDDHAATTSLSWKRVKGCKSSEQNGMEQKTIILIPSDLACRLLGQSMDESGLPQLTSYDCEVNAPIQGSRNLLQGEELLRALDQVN

CNC(=O)ON=CC(C)(C)SC
inactive: [1] | [2] | [3] | [4] | [5] | [6] | [7] | [8] | HGF (gene 3082) | [9] | [10] | [11] | [12] | [13] | [14] | [15] | [16] | [17] | [18]

CCCCC(CC)COC(=O)c1ccccc1C(=O)OCC(CC)CCCC (stereo not given)
inactive: [1] | [2] | [3] | [19] | [4] | [5] | [6] | [7] | [8] | HGF (gene 3082) | [9] | [10] | [11] | [12] | [13] | [14] | [15] | [16] | [17] | [18]

O=C(O)c1nc(Cl)ccc1Cl
inactive: [1] | [2] | [3] | [19] | [4] | [5] | [6] | [7] | [8] | HGF (gene 3082) | [9] | [10] | [11] | [12] | [13] | [14] | [15] | [16] | [17] | [18]
active: [2] 50 µM
